Reference: PMC4336329 (PLoS ONE, 2015)
In all, about 310,000 compounds went through this assay and about 14,000 (4.5%) showed an effect of 50% or more. The effect is printed as a negative number. The entries come from a sample that favours strong results as a whole.

What follows are compounds tested against human ether-à-go-go-related gene (hERG) potassium channel (human, UniProt Q12809) (assay: primary screen, population patch clamp on CHO cells stably expressing hERG; higher = less effect of the substance).
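Note: peak tail current of the secondary pulse compared with the same well before compound.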

human ether-à-go-go-related gene (hERG) potassium channel, sequence (Q12809 whole entry, looked up): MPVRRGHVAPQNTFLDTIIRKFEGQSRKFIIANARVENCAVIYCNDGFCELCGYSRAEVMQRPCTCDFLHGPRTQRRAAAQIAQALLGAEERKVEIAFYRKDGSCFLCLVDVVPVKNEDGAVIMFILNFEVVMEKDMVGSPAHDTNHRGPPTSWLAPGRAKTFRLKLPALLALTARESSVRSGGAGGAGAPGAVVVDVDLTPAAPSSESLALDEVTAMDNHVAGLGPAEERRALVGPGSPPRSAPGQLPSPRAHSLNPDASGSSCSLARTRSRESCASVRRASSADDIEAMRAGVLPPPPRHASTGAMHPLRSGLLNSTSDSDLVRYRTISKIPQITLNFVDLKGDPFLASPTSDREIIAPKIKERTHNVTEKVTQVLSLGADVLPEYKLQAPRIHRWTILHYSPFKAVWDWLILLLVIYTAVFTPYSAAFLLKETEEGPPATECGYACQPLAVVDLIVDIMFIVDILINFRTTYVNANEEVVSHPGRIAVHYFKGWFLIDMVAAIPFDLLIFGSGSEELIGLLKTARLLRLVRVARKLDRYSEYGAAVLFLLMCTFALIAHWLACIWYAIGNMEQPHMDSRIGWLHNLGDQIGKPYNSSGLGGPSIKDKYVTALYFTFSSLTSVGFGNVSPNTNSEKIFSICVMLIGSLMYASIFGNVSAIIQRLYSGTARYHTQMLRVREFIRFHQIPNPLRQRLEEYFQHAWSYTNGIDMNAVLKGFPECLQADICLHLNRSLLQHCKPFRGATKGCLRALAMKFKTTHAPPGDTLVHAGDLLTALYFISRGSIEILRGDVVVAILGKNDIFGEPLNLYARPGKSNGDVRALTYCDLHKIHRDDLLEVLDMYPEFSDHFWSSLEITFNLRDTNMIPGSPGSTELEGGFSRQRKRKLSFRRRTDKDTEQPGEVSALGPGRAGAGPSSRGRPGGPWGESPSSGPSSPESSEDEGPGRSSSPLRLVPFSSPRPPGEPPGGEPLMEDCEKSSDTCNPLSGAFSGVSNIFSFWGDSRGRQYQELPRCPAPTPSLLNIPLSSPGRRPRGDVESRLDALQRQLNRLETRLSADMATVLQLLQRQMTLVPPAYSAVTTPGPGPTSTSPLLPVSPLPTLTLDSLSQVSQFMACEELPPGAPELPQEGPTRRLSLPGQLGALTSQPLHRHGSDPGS

SMILES | hERG current change (%, negative = inhibition) at 10uM
Cc1cc(Cl)c(OCCCCN2CCOCC2)c(Br)c1 | -30.2%
CC(=O)Nc1ccc(NC(=O)C(C)OC(=O)C(C)SCC(=O)Nc2ccc(F)cc2)cc1 (stereo not drawn) | 12%
CN(C(=O)c1cccnc1)c1nnc(-c2cnccn2)s1 | 8.06%
O=C(Nc1ccc([N+](=O)[O-])cn1)c1cc(-c2cccc(Br)c2)nc2ccccc12 | 17.6%
Cc1c(Cl)cccc1NC(=O)CN1CCN(CCN=CC2=C(O)CC(c3ccccc3)CC2=O)CC1 (stereo not drawn) | -19.9%
O=c1c2ccccc2nc2n1C(CBr)CS2 (stereo not drawn) | 15.6%
Cc1sc(NC(=O)c2ccco2)c(C(c2cccnc2)N2CCN(c3ccc(F)cc3)CC2)c1C (stereo not drawn) | 1.92%
CCCn1c(=O)[nH]c(=O)c2c1nc(-c1ccc(C(F)(F)F)cc1)n2CCOC | -4.45%
CC(CN1CCN(C/C=C/c2ccccc2)CC1)c1ccccc1.O=C(O)C(=O)O (stereo not drawn) | -59.6%
COc1ccc(N2C(=O)CC(N3CCN(S(=O)(=O)c4cc(C)ccc4C)CC3)C2=O)cc1 (stereo not drawn) | -6.8%
CCOC(=O)C1CCCN(Cc2cc(=O)oc3cc(C)ccc23)C1 (stereo not drawn) | -13.6%
CCOC(=O)C1CCN(S(=O)(=O)c2cccc(-c3cn4cc(Cl)ccc4n3)c2)CC1 | -58%
CC(NCc1cc(Br)ccc1OCC(=O)NCc1ccccc1)c1ccccc1.Cl (stereo not drawn) | -59.6%
Cc1cc(S(=O)(=O)NCCc2ccccc2)ccc1-n1cnnn1 | -17.1%
Cc1ccccc1NC(=O)CSc1nc2ccccc2c2nc(CCn3cncc3C)nn12 | -55.6%
C=CCNC(=O)c1onc(CS(=O)(=O)c2cc(C)cc(C)c2)c1C(=O)NCC=C | -8.18%
CCOC(=O)C1=C(c2ccc(O)cc2)NC(=O)NC1C (stereo not drawn) | 9.47%
O=C1CCCC(=O)N1c1ccc(O)cc1 | 2.73%
C=CCn1c(SCC(=O)N2CCOCC2)nnc1C(C)NC(=O)c1ccccc1 (stereo not drawn) | 13.4%
Cc1ccc(NC(=O)CCc2nnc3ccc(NCc4ccco4)nn23)cc1F | -70.9%
CCC(CNc1cc(OC)cc2cccnc12)NC1CCCCC1 (stereo not drawn) | -26.2%

SMILES | hERG current change (%, negative = inhibition) at 10uM
CS(=O)(=O)N1CCC(C(=O)Nc2cccc(Cl)c2)CC1 | 2.18%
COC(=O)c1ccc(N=C2SCC(=O)N2C)cc1 | 14.3%
CC(C)C(=O)NC(=S)/C=C1/N(C)c2ccccc2C1(C)C | -1.42%
CN(CC#CC(O)(c1ccccc1)c1ccccc1)C(C)(C)C | -69%
Cc1nc2c(c(C)nn2-c2ccccc2)c(C)c1CCC(=O)NCCCOC(C)C | -34.7%
CCOc1ccc(/C=N/NC(=S)NC2CC3CC2C2C=CCC32)cc1 (stereo not drawn) | 6.33%
Cn1cc(S(=O)(=O)NCc2ccco2)c(=O)n(C)c1=O | 3.03%
O=C(OCc1nnc(-c2ccc([N+](=O)[O-])cc2)o1)C1CCN(C(=O)c2ccc(F)cc2)CC1 | -76%
COc1ccc2oc(C(=O)OCC(=O)N3CC(C)OC(C)C3)c(C)c2c1 (stereo not drawn) | -0.998%
O=C(CCCN1C(=O)c2cccnc2Oc2ccc(Cl)cc21)N1CCCCC1 | -9.27%
O=C(C1CCOCC1)N1CCCC(N2CCN(c3ccc(F)cc3)CC2)C1 (stereo not drawn) | -3.64%
Cn1c(C(=O)NCCN2CCc3ccccc3C2)cc2c(=O)n(C)c3ccccc3c21 | -11.8%
Cc1c(Cl)cccc1NC(=O)COC(=O)c1c2c(nc3ccccc13)CCN(Cc1ccccc1)C2 | 2.82%
CCN(CCN1CCCC1)C(=O)c1cc(COc2ccccc2SC)on1 | -32.1%
COc1cc(/C=N/NC(=O)c2cc3ccccc3cc2O)ccc1OCCN1CCCCC1 | -65.9%
Cc1nc2c(-c3ccc(F)cc3)c(C)nn2c(C)c1CCC(=O)N1CCC(Cc2ccccc2)CC1 | -21.2%
COc1ccccc1N1CCN(Cc2ccc(OC)c(OC)c2OC)CC1 | -35.8%
COC(=O)c1[nH]c2ccccc2c1NC(=O)CN1CCCCCC1 | -21.5%
Cc1ccc(F)cc1NC(=O)c1sc2ncn(CC(=O)N3CCN(c4ccccn4)CC3)c(=O)c2c1C | -5.06%
C/C=C/c1ccc(OCC(O)CNCCc2ccc(OC)cc2)c(OC)c1.O=C(O)C(=O)O (stereo not drawn) | -73.4%
O=C(CSc1nc(=O)n2ccccc2n1)N1CCC(Cc2ccccc2)CC1 | -58.1%
